In PubChem BioAssay (NCATS):
Values joined by “and” are separate entries in the source; they are usually repeats but may differ in a detail not shown here. Equal entries are not always repeated. Results filed as inconclusive are left out. Active and inactive are the calls of the source. Unless noted, the call rests on the fitted dose curve; in most records, active means well fitted curve in the direction sought with a large enough effect; inconclusive means small, poorly fitted or top-dose-only effect, or another doubt; inactive means no such curve, though single readings can be large; an effect the other way counts as inactive or inconclusive.

Key:
[1] = Cell Viability - BJ (AID 421; calls by dose curve;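 further: potency means the concentration at half of the fitted maximal effect; cells exposed to compound for 40 hours at 37 °C before readout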); settings: BJ fibroblast viability, qHTS
Procedure, shortened: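 Normal human BJ foreskin fibroblasts, 1500/well in complete medium, treated 40 hr at 37 °C. Cellular ATP by CellTiter-Glo luminescence; normalized to DMSO and 100 uM tamoxifen, AC50 from Hill fit.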

[2] = Cell Viability - Hek293 (AID 427;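 active means compounds whose dose-response curve shows a full or clear partial loss of cell viability, called from curve shape rather than a numeric limit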;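 further: potency means the concentration at half of the fitted maximal effect; cells exposed to compound for 40 hours at 37 °C before reading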); settings: qHTS
Procedure, shortened: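 HEK293 cells in complete medium were exposed to compound for 40 hr at 37 °C, then cellular ATP was read by CellTiter-Glo luminescence. Data were normalized to DMSO (basal) and 100 uM tamoxifen (100% inhibition), and AC50 came from Hill fits.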

[3] = Cell Viability - HepG2 (AID 433; calls by dose curve;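 further: potency means the concentration at half of the fitted maximal effect; potency for ATP loss meaning cytotoxicity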); settings: qHTS
Procedure, shortened: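 In this qHTS format, a 40 h, 37 °C compound incubation of HepG2 cells in complete medium precedes a 20 min CellTiter-Glo step at room temperature. Tamoxifen and doxorubicin serve as positive controls; Hill-equation fits yield AC50.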

[4] = Cell Viability - MRC5 (AID 434; calls by dose curve;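 further: potency means the concentration at half of the fitted maximal effect; potency reflects cytotoxicity seen as loss of intracellular ATP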); settings: MRC5 lung fibroblast viability, qHTS
Procedure, shortened: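 qHTS cytotoxicity in human lung fibroblast MRC5 cells; 40 hr treatment, 37 °C; cellular ATP by luciferase luminescence; DMSO = 0%, 100 uM tamoxifen = 100% inhibition; Hill-fit AC50.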

[5] = Cell Viability - SK-N-SH (AID 435; calls by dose curve;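 further: potency means the concentration at half of the fitted maximal effect; compound exposure lasted 40 h at 37 °C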); settings: SK-N-SH neuroblastoma cell viability qHTS
Procedure, shortened: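 Human neuroblastoma line, 40 h exposure at 37 °C, ATP quantified via luciferase luminescence; DMSO and 100 uM tamoxifen define 0 and 100% inhibition for AC50 fitting.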

[6] = biological target: Mitogen-activated protein kinase 10 (Mus musculus) (UniProt Q61831); assay: JNK3 AlphaScreen Assay (AID 530; active means well fitted curve in either direction with a large enough effect, not every such curve was filed as active;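 further: kinase came from lysate of stimulated human HepG2 cells; signal reports phosphorylation of biotinylated GST-cJun 1-79 at Ser73 with 10 µM ATP; on the % scale 0 is the no-effect control and ±100 the full control effect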)
Procedure, shortened: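 Room-temperature AlphaScreen kinase assay; pre-activated HepG2 lysate as JNK3 source, biotin-GST-cJun(1-79) substrate, 10 uM ATP, compound 15 min preincubation.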

[7] = Cell Viability - N2a (AID 540); settings: N2a mouse neuroblastoma cell viability; at 92.2 µM (top of the series);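 further: plate controls were DMSO alone for no effect and tamoxifen control for full effect; nearly all actives have a fitted effect of over 45% in size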
Procedure, shortened: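 Mouse neuroblastoma N2a cells (1500/well) were preincubated 5 hr at 37 °C, then exposed to compounds for 40 hr at 37 °C in complete medium. Viability was read as intracellular ATP by CellTiter-Glo luminescence; AC50 from Hill fits.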

[8] = Cell Viability - NIH 3T3 (AID 541); settings: NIH 3T3 cell viability, qHTS; activity change, negative = cytotoxicity: at 92.2 µM (top of the series);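 further: plate controls were DMSO alone for no effect and tamoxifen positive control for full effect; nearly all actives have a fitted effect of over 25% in size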
Procedure, shortened: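 NIH 3T3 mouse embryo fibroblasts (1000 cells/well) were plated in complete medium and treated with compound for 40 hr at 37 °C. Viability was read as intracellular ATP by CellTiter-Glo luminescence; AC50 values came from Hill-equation fits of concentration-response data.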

[9] = Cell Viability - HUV-EC-C (AID 542); further: on the % scale 0 is the no-effect control and ±100 the full control effect; nearly all actives have a fitted effect of over 35% in size
Procedure, shortened: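 HUV-EC-C normal human vascular endothelial cells, 1000 cells/well, pre-incubated 5 hr at 37 °C, then exposed to compounds for 40 hr at 37 °C in complete medium. Viability measured as intracellular ATP by CellTiter-Glo luminescence; AC50 from Hill fits.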

[10] = Cell Viability - Renal Proximal Tubule (AID 545); settings: renal proximal tubule cells viability; at 91.7 µM (top of the series), primary cells of rat origin unless noted; further: nearly all actives have a fitted effect of over 40% in size
Procedure, shortened: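 In this qHTS format, normal rat kidney-derived proximal tubule cells in complete culture medium receive compound titrations, then sit 40 hours at 37 °C before luciferase-based ATP quantitation; potency is reported as AC50 from concentration-response curves.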

[11] = Cellular Toxicity (caspase-3) HepG2 (AID 654);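 further: cells exposed to compound for 16 hours before reading; 0% = DMSO alone and 100% = caspase signal from 100 µM tamoxifen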
Procedure, shortened: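 HepG2 cells (1500/well) in complete medium were treated with compounds for 16 hr at 37 °C. Caspase-3/7 activity was then read as luminescence from peptide-aminoluciferin cleavage. AC50 came from Hill fits, normalized to DMSO and 100 uM tamoxifen.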

[12] = Cellular Toxicity (caspase-3) Jurkat (AID 655); settings: Jurkat caspase-3 activation, luminescence, DMSO = 0%, tamoxifen = 100%; at 92.2 µM (top of the series);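 further: cells exposed to compound for 16 h at 37 °C before reading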
Procedure, shortened: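 qHTS in human Jurkat T-cell leukemia line: 16 hr compound treatment at 37 °C, caspase-3/7 activity measured by Caspase-Glo luminescence. AC50 derived from Hill equation.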

[13] = Cellular Toxicity (caspase-3) HUV-EC-C (AID 656)
Procedure, shortened: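 Concentration-dependent caspase 3/7 induction was assessed in HUV-EC-C cells exposed for 16 hours. Data scaled between DMSO and tamoxifen (100 uM) controls.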

[14] = Cellular Toxicity (caspase-3) SHSY5Y (AID 657)
Procedure, shortened: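 Readout: caspase-cleaved peptide-aminoluciferin substrate driving luciferase light in SH-SY5Y neuroblastoma cells after 16 h treatment. Response normalized to DMSO and 10 uM staurosporine controls.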

[15] = Cellular Toxicity (caspase-3) BJ (AID 658);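 further: 0% = DMSO basal and 100% = 10 µM staurosporine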
Procedure, shortened: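 Readout: Caspase-Glo 3/7 luminescence increase in BJ cells after 16 hr treatment at 37 °C. Staurosporine and tamoxifen served as positive controls; AC50 values came from Hill modelling of data normalized to DMSO and 10 uM staurosporine.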

[16] = Cellular Toxicity (caspase-3) MRC-5 (AID 659);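 further: 0% = DMSO basal and 100% = 10 µM staurosporine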
Procedure, shortened: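 Concentration-dependent caspase 3/7 activation is measured in human normal lung fibroblasts (MRC-5) following 16-hour treatment. AC50 values come from standard Hill-equation modeling of luminescence normalized to DMSO and 10 uM staurosporine.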

[17] = Cellular Toxicity (caspase-3) Mesangial (AID 660);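 further: cells exposed to compound for 16 h before the caspase read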
Procedure, shortened: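 Human renal glomerular mesangial cells (1000/well) were treated with compounds for 16 h at 37 °C in complete medium, then caspase 3/7 activity was read by Caspase-Glo luminescence. Data were normalized to DMSO and 100 uM tamoxifen; AC50 from Hill fits.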

[18] = Cellular Toxicity (caspase-3) SK-N-SH (AID 661);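 further: 0% = DMSO basal and 100% = 10 µM staurosporine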
Procedure, shortened: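 SK-N-SH human neuroblastoma cells (1500/well) were treated with compounds for 16 hr at 37 °C in complete medium; caspase 3/7 activity was read by Caspase-Glo luminescence. AC50 came from Hill fits of data normalized to DMSO and 10 uM staurosporine.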

[19] = Cellular Toxicity (caspase-3) H-4-II-E (AID 663);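 further: cells exposed to compound for 16 hr before readout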
Procedure, shortened: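 Apoptosis induction is scored as increased luminescence from caspase 3/7 substrate cleavage in rat hepatoma H-4-II-E cells exposed to compound for 16 hr. Activity is scaled between DMSO and 100 uM tamoxifen.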

[20] = Cellular Toxicity (caspase-3) NIH 3T3 (AID 666);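 further: 0% = DMSO basal and 100% = 100 µM tamoxifen stimulation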
Procedure, shortened: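 Mouse NIH 3T3 fibroblasts (1000 cells/well) were treated with compound for 16 hr at 37°C in complete medium; caspase-3/7 activity was read by Caspase-Glo luminescence. Normalized to DMSO and 100 uM tamoxifen; AC50 from Hill fits.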

[21] = Cellular Toxicity (caspase-3) Renal Proximal Tubule (AID 667); settings: renal proximal tubule cells; at 91.7 µM (top of the series), primary cells freshly taken from rat, solvent-only wells 0%, staurosporine 100% unless noted;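 further: cells exposed to compound for 16 hours at 37 °C before detection; 0% = DMSO basal and 100% = 10 µM staurosporine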
Procedure, shortened: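 Caspase-Glo 3/7 read-out, rat primary kidney proximal tubule cells. Compound exposure 16 h, 37 °C; detection after 1 h at RT. Activity scaled to DMSO and 10 uM staurosporine.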

[22] = biological target: Cytochrome P450 3A4 (Homo sapiens) (UniProt P08684); assay: qHTS Assay for Inhibitors and Substrates of Cytochrome P450 3A4 (AID 884); further: potency means the concentration at half of the fitted maximal effect; nearly all actives have a fitted effect of over 50% in size
Procedure, shortened: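 20 nM human CYP3A4 with 25 uM Luciferin-PPXE (at KM) in 200 mM KPO4, preincubated 10 min with compound; NADPH regeneration started a 60 min RT reaction. Luciferin detected by luminescence, normalized to 57 uM ketoconazole as full inhibition.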

[23] = biological target: Cytochrome P450 3A4 (Homo sapiens) (UniProt P08684); assay: qHTS Assay for Activators of Cytochrome P450 3A4 (AID 885); further: nearly all actives have a fitted effect of over 65% in size
Procedure, shortened: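 Human CYP3A4 (20 nM) with Luciferin-PPXE at 25 uM (its KM) in 200 mM KPO4; 10 min compound preincubation, then NADPH regeneration and 60 min reaction at RT. Luciferin read by luminescence; normalized to 57 uM ketoconazole full inhibition.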

[24] = MultiTox-Fluor Cytotoxicity Assay - LYMP1-001 - Live Cells (AID 947);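 further: 0% = DMSO only and full inhibition = tetraoctylammonium bromide control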
[25] = Cell Viability - LYMP1-002 - Assay at 16 hr (AID 948);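 further: 0% = DMSO alone and full effect = 92 µM tetraoctylammonium bromide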
Procedure, shortened: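 In this qHTS, lymphoblastoid LYMP1-002 cells (human) receive compounds for 16 hr at 37 C. Viability is taken from CellTiter-Glo ATP luminescence, and AC50 derives from standard Hill fits.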

[26] = MultiTox-Fluor Cytotoxicity Assay - LYMP1-002 - Live Cells (AID 955); further: on the % scale 0 is the no-effect control and ±100 the full control effect
Procedure, shortened: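 Human lymphoblastoid LYMP1-002 cells, 2500/well in complete medium, rested 5 hr at 37 C, then exposed to compounds for 16 hr at 37 C. Live-cell protease cleavage of GF-AFC read by fluorescence (Ex/Em 405/510) after 60 min at room temperature; AC50 from Hill fits.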

[27] = MultiTox-Fluor Cytotoxicity Assay - LYMP1-002 - Dead Cells (AID 960);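 further: 0% = DMSO and 100% = tetraoctylammonium bromide; nearly all actives have a fitted effect of over 60% in size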
Procedure, shortened: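 Human lymphoblastoid cells (LYMP1-002), 2500/well in complete medium, were exposed to compounds for 16 hr at 37 C. Dead-cell protease activity was read as bis-AAF-R110 fluorescence (Ex/Em 485/520), normalized to DMSO and 15 uM tetraoctylammonium bromide; AC50 from Hill fits.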

[28] = MultiTox-Fluor Cytotoxicity Assay - LYMP1-003 - Live Cells (AID 962);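 further: 0% = DMSO only and full loss = 92 µM tetraoctylammonium bromide; cytotoxic hits lower the live-cell protease signal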
Procedure, shortened: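 LYMP1-003 human lymphoblastoid cells (2500/well) in complete medium were preincubated 5 hr at 37 C, then exposed to compounds for 16 hr at 37 C. Live-cell protease cleavage of GF-AFC read by fluorescence (Ex/Em 405/510); AC50 from Hill fits.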

[29] = Cell Viability - LYMP1-003 - Assay at 24 hr (AID 963);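 further: plate controls were DMSO only for no effect and tetraoctylammonium bromide positive control for full effect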
Procedure, shortened: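 Human lymphoblastoid LYMP1-003 cells (2500/well) were rested 5 hr at 37 C, then exposed to compounds in complete medium for 24 hr at 37 C. Cellular ATP was quantified by CellTiter-Glo luminescence, and AC50 values came from Hill fits of concentration-response data.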

[30] = Cell Viability - LYMP2-003 (AID 965);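 further: cells exposed to compounds for 24 h before reading; 0% = DMSO only and full effect = 92 µM tetraoctylammonium bromide; nearly all actives have a fitted effect of over 50% in size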
Procedure, shortened: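 qHTS, human lymphoblastoid line, 2500 cells/well, complete medium. 24 h drug, 37 C. ATP-based luminescent readout; Hill-fit AC50.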

[31] = Cell Viability - LYMP2-004 (AID 966);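 further: plate controls were DMSO only for no effect and tetraoctylammonium bromide control for full effect; nearly all actives have a fitted effect of over 65% in size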
Procedure, shortened: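 Human lymphoblastoid cells (2500/well) in complete medium were treated with compounds for 24 hr at 37 C, then intracellular ATP was measured by CellTiter-Glo luminescence. AC50 values came from Hill-equation fits of concentration-response data.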

[32] = Cell Viability - LYMP2-009 (AID 968);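 further: 0% = DMSO alone and the full-kill end = tetraoctylammonium bromide at 92 µM; nearly all actives have a fitted effect of over 55% in size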
[33] = Cell Viability - LYMP2-021 (AID 974);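 further: compound exposure lasts 24 hours at 37 °C; on the % scale 0 is the no-effect control and ±100 the full control effect; nearly all actives have a fitted effect of over 55% in size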
Procedure, shortened: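 Human lymphoblastoid cells (2500/well) were preincubated 5 hr at 37 C, then exposed to compounds for 24 hr at 37 C in complete medium. Intracellular ATP was read by CellTiter-Glo luminescence; AC50 came from Hill-equation fits of concentration-response data.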

[34] = Cell Viability - LYMP2-023 (AID 975);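 further: cellular ATP measured by luciferase luminescence as viability proxy; plate controls were DMSO only for no effect and 92 µM tetraoctylammonium bromide control for full effect; nearly all actives have a fitted effect of over 55% in size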
Procedure, shortened: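 Human lymphoblastoid cells (2500/well) were preincubated 5 hr at 37 C, then exposed to compounds for 24 hr at 37 C in complete medium. Cellular ATP was read by CellTiter-Glo luminescence, and AC50 came from Hill-equation fits.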

[35] = Cell Viability - LYMP2-025 (AID 976);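 further: plate controls were DMSO only for no effect and tetraoctylammonium bromide control for full effect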
Procedure, shortened: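 Human lymphoblastoid LYMP2-025 cells (2500/well) were pre-incubated 5 hr at 37 C, then treated with compounds for 24 hr at 37 C in complete medium. Viability was read as intracellular ATP by CellTiter-Glo luminescence; AC50 from Hill fits.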

[36] = Cell Viability - LYMP2-002 (AID 977);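 further: compound exposure lasted 24 h at 37 °C; plate controls were DMSO only for no effect and 92 µM tetraoctylammonium bromide for full effect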
Procedure, shortened: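 Cytotoxicity is scored as concentration-dependent loss of cellular ATP in a human lymphoblastoid line after 24 hr compound treatment at 37 C. AC50 is obtained by modelling concentration-response data with the Hill equation.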

[37] = Cell Viability - LYMP2-006 (AID 978)
Procedure, shortened: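 In this cytotoxicity screen, the human lymphoblastoid line grew in complete medium with test compounds for 24 hr at 37 C. Cellular ATP served as the viability signal.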

[38] = Cell Viability - LYMP2-007 (AID 979)
Procedure, shortened: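 Human lymphoblastoid cells (2500/well) were plated in complete medium, incubated 5 hr at 37 C, then exposed to compounds for 24 hr at 37 C. Intracellular ATP was read by CellTiter-Glo luminescence after 30 min at room temperature; AC50 from Hill fits.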

Chain of Cytochrome P450 3A4 (Homo sapiens) (P08684 whole entry, looked up): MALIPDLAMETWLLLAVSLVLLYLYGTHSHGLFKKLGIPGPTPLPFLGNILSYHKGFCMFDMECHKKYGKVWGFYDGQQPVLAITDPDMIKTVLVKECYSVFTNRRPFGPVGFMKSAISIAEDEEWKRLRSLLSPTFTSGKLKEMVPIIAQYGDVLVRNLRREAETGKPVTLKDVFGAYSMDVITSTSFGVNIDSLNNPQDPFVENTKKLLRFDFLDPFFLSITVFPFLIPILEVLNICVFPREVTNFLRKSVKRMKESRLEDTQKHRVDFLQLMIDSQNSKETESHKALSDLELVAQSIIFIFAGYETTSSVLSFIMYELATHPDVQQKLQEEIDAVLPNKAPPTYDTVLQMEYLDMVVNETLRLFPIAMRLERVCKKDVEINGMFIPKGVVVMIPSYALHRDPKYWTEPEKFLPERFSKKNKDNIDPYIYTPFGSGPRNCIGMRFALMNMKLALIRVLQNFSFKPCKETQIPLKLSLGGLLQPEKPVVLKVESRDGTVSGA

C[C@H]1CCCC(=O)CCC/C=C/c2cc(O)cc(O)c2C(=O)O1
inactive: Potency [1] > 92 µM | Potency [3] > 92 µM | Potency [4] > 92 µM | outcome [6] | Potency [9] | activity change, negative = cytotoxicity [10] -28.2% [at 91.7 µM] | outcome [11] | caspase-3 activation [12] 17.6% and 19.1% | outcome [13] | outcome [14] | outcome [15] | outcome [16] | outcome [17] | outcome [18] | outcome [19] | outcome [20] | caspase-3 activation [21] 5.71% [at 91.7 µM] and 9.28% [at 91.7 µM] | Potency [23] | Potency [24] | Potency [25] | outcome [26] | Potency [27] | Potency [28] | Potency [29] | Potency [30] | Potency [31] | Potency [32] | Potency [33] | Potency [34] | Potency [35] | Potency [36] | Potency [37] | Potency [38]
active: Potency [2] 31.1 µM and 40.2 µM | Potency [5] 59.8 µM | activity change, negative = cytotoxicity [7] -95.8% and -87.8% | activity change, negative = cytotoxicity [8] -105% | Potency [22] 316 nM and 398 nM
